Laboratory results from PubChem BioAssay (NCATS).
Inconclusive results are not listed. The source made the active and inactive calls. Unless noted, calls follow the shape of the dose curve; as a rule, active = well fitted curve in the direction sought with a large enough effect; inconclusive = small, poorly fitted or top-dose-only effect, or another doubt; inactive = no such curve, though single readings can be large; an effect the other way counts as inactive or inconclusive.

Legend:
[1] = biological target: Luciferin 4-monooxygenase (Photinus pyralis) (UniProt P08659); assay: Primary firefly luciferase (FLuc) qHTS assay for identification of artifact compounds. (AID 1845220);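 also: plate controls were DMSO vehicle for no effect and no enzyme for full effect; nearly all actives have a fitted effect of over 60% in size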
Method in brief: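 Enzymatic FLuc inhibition assay: compounds pre-exposed to luciferin/ATP (10 uM each) for 15 min, then purified P. pyralis enzyme at 10 nM added. Read-out: luminescence at 5 min.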

[2] = Primary fluorescence-based thiol-reactive (MSTI) qHTS assay for identification of artifact compounds. (AID 1845221);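 also: thiol-reactive compounds lower the probe fluorescence signal; nearly all actives have a fitted effect of over 65% in size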
Method in brief: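 Reactivity toward the thiol probe MSTI (4 uM) is scored by fluorescence at Ex/Em 525/598 nm after 1 h at room temperature. Acetyl-MSTI and MSTI define the activity scale.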

[3] = test system: Nanoluciferase (engineered Oplophorus gracilirostris luciferase); assay: Primary Nanoluciferase (NLuc) qHTS assay for identification of artifact compounds. (AID 1845222);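 also: NLuc secreted into diluted conditioned medium of S16 cells; 0% = DMSO and -100% = no enzyme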
Method in brief: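 S16 cell supernatant NLuc, 1:55; cpds qHTS; 15 min RT dark; Nano-Glo substrate 1:100, 5 min; luminescence; Hill fit of % inhibition.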

[4] = Primary redox qHTS assay for identification of artifact compounds. (AID 1845223);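 also: 0% = DMSO and 100% = reference compound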
Method in brief: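 Redox-cycling detection via DTT (250 uM final) oxidation coupled to Amplex Red (25 uM)/HRP (250 mU/mL) in HBSS. 15 min preincubation plus 30 min after DTT, room temperature. Ex/Em 525/598 nm; 4-parameter Hill fit against DMSO and 10 uM DA3003.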

[5] = biological target: Cytochrome P450 3A4 (Homo sapiens) (UniProt P08684); assay: qHTS for inhibitors of CYP3A4 against the NCATS DSHEA and TCM libraries (AID 1919971);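 also: % is scaled to controls: 0 for no effect and ±100 for the full control effect; inhibition lowers luminescence from luciferin made by CYP3A4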
Cytochrome P450 3A4 (Homo sapiens), sequence (P08684 whole entry, looked up, canonical isoform): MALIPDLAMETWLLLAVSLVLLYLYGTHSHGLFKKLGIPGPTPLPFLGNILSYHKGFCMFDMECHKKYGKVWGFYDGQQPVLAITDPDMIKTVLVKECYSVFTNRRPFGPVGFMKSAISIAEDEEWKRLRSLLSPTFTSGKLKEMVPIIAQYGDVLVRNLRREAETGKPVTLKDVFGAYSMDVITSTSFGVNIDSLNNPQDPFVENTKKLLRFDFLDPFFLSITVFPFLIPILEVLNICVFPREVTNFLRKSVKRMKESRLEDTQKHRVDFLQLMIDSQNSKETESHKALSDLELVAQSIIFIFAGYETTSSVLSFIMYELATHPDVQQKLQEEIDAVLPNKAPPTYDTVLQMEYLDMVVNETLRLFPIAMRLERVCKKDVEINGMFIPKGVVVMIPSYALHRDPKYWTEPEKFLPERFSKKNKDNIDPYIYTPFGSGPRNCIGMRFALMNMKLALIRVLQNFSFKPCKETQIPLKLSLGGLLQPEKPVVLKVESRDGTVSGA
Method in brief: (§1)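 Isoform-specific enzyme and substrate levels; enzyme-free wells as background. Reaction: 1x NADPH regenerating system, 30-45 min, room temperature, shielded from light; luminescent detection reagent added, 30 min.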

[6] = biological target: Cytochrome P450 2C9 (Homo sapiens) (UniProt P11712); assay: qHTS for inhibitors of CYP2C9 against the NCATS DSHEA and TCM libraries (AID 1919973);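 also: luminogenic pro-luciferin CYP2C9 substrate turned into luciferin with NADPH regeneration; % is scaled to controls: 0 for no effect and ±100 for the full control effect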
Cytochrome P450 2C9 (Homo sapiens), sequence (P11712 whole entry, looked up): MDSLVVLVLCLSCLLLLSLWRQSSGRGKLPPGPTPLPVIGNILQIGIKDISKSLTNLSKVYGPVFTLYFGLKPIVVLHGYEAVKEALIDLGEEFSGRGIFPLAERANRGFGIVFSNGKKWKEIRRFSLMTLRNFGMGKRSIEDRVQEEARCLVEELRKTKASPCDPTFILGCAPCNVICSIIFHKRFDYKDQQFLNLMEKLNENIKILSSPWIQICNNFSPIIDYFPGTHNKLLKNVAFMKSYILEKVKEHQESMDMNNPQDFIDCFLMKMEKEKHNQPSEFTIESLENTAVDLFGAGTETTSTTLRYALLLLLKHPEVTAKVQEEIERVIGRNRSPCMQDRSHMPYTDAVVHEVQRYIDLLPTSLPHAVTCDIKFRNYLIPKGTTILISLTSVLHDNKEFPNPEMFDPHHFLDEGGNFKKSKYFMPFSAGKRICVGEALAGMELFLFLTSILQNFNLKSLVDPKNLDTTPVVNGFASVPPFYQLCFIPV
Method in brief: as §1

[7] = biological target: Cytochrome P450 1A2 (Homo sapiens) (UniProt P05177); assay: qHTS for inhibitors of CYPIA2 against the NCATS DSHEA and TCM libraries (AID 1919976);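 also: light from luciferin formed by CYP1A2 from a pro-luciferin substrate; % is scaled to controls: 0 for no effect and ±100 for the full control effect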
Cytochrome P450 1A2 (Homo sapiens), sequence (P05177 whole entry, looked up): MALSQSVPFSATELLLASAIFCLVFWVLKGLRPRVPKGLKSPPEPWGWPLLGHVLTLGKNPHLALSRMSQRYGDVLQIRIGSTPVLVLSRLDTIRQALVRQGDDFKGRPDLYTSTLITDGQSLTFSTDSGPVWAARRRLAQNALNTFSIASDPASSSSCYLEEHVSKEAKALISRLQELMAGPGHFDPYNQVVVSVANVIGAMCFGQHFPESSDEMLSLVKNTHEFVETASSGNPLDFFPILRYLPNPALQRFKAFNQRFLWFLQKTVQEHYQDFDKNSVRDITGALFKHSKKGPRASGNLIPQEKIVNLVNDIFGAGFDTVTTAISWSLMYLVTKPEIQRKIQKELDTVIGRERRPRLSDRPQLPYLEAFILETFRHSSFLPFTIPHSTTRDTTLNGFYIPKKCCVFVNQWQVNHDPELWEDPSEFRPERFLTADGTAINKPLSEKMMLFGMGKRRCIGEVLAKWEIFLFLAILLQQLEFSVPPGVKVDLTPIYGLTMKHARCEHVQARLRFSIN
Method in brief: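 Furafylline served as the plate control. Compounds met CYP1A2 and pro-luciferin substrate 15 min before NADPH regeneration solution (1x) was added; after 30-45 min at RT, P450-Glo reagent was added for 30 min and luminescence was measured.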

[8] = biological target: Nuclear receptor subfamily 1 group I member 2 (Homo sapiens) (UniProt O75469); assay: Dual reporter qHTS for agonist of Pregnane X Receptor (hPXR) against the NCATS DSHEA and TCM libraries: Luminescence readout (AID 1920059); also: 0% is about no effect
Nuclear receptor subfamily 1 group I member 2 (Homo sapiens), sequence (O75469 whole entry, looked up): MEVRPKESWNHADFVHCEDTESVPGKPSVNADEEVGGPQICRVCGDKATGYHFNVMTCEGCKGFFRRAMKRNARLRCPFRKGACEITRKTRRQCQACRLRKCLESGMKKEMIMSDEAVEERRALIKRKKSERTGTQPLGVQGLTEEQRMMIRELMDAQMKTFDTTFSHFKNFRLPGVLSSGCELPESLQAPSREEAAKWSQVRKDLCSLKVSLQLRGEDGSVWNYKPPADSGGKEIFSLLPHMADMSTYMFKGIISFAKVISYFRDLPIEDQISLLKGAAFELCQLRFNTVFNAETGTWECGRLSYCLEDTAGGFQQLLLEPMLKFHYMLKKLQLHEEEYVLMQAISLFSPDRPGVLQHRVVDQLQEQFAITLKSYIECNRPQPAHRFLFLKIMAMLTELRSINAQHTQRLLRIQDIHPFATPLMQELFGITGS
Method in brief: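 hPXR-Luc HepG2 cells, 2000/well in 5% charcoal-stripped FBS medium, attached 5 h, then exposed 24 h at 37C to compounds. Viability by CellTiter-Fluor, then luciferase luminescence with ONE-Glo.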

[9] = biological target: Nuclear receptor subfamily 1 group I member 2 (Homo sapiens) (UniProt O75469); assay: Dual reporter qHTS for antagonist of Pregnane X Receptor (hPXR) against the NCATS DSHEA and TCM libraries: Luminescence Readout (AID 1920060);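 also: HepG2 cells carrying hPXR luciferase reporter stimulated with rifampicin at 2 µM; 0% is about no effect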
Method in brief: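 HepG2 hPXR-Luc, 2000 cells/well, charcoal-stripped FBS medium; 5 h attach; RIF 2 uM final; 24 h 37C/5% CO2; CellTiter-Fluor 1 h, fluor 405/540; ONE-Glo 30 min RT, lum.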

[10] = biological target: Cytochrome P450 2C19 (Homo sapiens) (UniProt P33261); assay: qHTS for inhibitors of CYP2C19 against the NCATS DSHEA and TCM libraries (AID 1919974);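 also: luminescence from luciferin released by CYP2C19 oxidation of a pro-luciferin substrate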; also: potency is read from the fitted curve at half-maximal effect
Cytochrome P450 2C19 (Homo sapiens), sequence (P33261 whole entry, looked up): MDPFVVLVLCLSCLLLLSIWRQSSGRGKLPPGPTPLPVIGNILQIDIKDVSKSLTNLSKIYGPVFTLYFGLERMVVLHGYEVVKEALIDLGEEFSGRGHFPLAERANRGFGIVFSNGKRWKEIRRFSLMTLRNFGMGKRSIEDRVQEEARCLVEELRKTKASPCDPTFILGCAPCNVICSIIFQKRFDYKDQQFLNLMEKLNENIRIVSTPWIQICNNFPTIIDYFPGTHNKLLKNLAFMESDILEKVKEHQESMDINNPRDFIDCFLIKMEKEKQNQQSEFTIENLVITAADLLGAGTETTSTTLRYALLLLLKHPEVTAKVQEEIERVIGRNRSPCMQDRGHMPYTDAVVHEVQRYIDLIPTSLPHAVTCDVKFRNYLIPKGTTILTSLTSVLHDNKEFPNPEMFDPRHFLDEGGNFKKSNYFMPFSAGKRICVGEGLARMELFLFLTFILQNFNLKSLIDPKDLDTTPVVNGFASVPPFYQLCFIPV
Method in brief: as §1

[11] = qHTS drug screen for cell cycle checkpoint inhibitors in PARPi-resistant BRCA-mutant ovarian cancer cell lines. (AID 1963452; calls by dose curve; also: potency is read from the fitted curve at half-maximal effect); settings: PEO1/OlaR viability, CellTiter-Glo luminescence, 96 h
Method in brief: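 PEO1, PEO4 and PEO1/OlaR ovarian cancer cells, 600 per well, exposed 96 h at 37C to a dilution series. Viability read by CellTiter-Glo luminescence, normalized to DMSO and empty wells; activity summarized as Z-AUC.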

[12] = qHTS profiling for inhibitors of Plasmodium falciparum proliferation (AID 504749); also: potency is read from the fitted curve at half-maximal effect;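 as to activity, negative = inhibition: 0% = DMSO vehicle and full inhibition = artemisinin control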; as to all read-outs here: nearly all actives have a fitted effect of over 60% in size; settings: P. falciparum in erythrocytes, SYBR Green DNA, 72 h; for activity, negative = inhibition: at 28.7 µM (top of the series)
Method in brief: (§2)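 SYBR Green fluorescence (ex 485 nm, em 535 nm) reports parasite DNA after 72 h compound exposure of infected red cells at 0.3% parasitemia, 2.5% hematocrit; signal normalized to 0.29 uM artemisinin and vehicle wells.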

3D7 = assay: as above; settings: P. falciparum in erythrocytes, SYBR Green DNA, 72 h; series mostly up to 28.7 µM
Method in brief: as §2

7G8 = assay: as above; settings: P. falciparum in erythrocytes, SYBR Green DNA, 72 h; series mostly up to 28.7 µM
Method in brief: as §2

Clc1ccc(N2C[C@H]3CC[C@@H](C2)N3)nn1
inactive: Potency [1] | Potency [2] | outcome [3] | outcome [4]

O=C/C=C/c1ccccc1
inactive: outcome [5] | outcome [6] | outcome [7] | outcome [8] | outcome [9]

CNC(C)C(O)c1ccc(O)cc1 (stereo not drawn)
inactive: outcome [5] | outcome [6] | Potency [10] | outcome [7] | outcome [8]

O=Cc1ccco1
inactive: outcome [9]
active: Potency [10] 6.31 µM

C/C(=C\c1csc(C)n1)[C@@H]1C[C@@H]2O[C@]2(C)CCC[C@H](C)[C@H](O)[C@@H](C)C(=O)C(C)(C)[C@@H](O)CC(=O)O1
active: Potency [11] 0.0078 µM | Potency ([12]; parasite line A) 0.002 µM | Potency ([12]; parasite line B) 0.0035 µM

c1ccc2sc(SNC3CCCCC3)nc2c1
inactive: activity, negative = inhibition ([12]; parasite line A) 7.11% | activity, negative = inhibition ([12]; parasite line B) 2.42% | Potency (3D7)

O=C(CS(=O)C(c1ccccc1)c1ccccc1)NO (stereo not drawn)
inactive: activity, negative = inhibition ([12]; parasite line A) -13.7% | activity, negative = inhibition ([12]; parasite line B) 0.0253% | Potency (3D7) | Potency (7G8)

c1ccc2cc(CC3=NCCN3)ccc2c1
inactive: activity, negative = inhibition ([12]; parasite line A) 3.45% | activity, negative = inhibition ([12]; parasite line B) -0.535% | Potency (3D7)

CCN(CC)C(=O)/C(Cl)=C(\C)OP(=O)(OC)OC
inactive: activity, negative = inhibition ([12]; parasite line A) -6.34% | activity, negative = inhibition ([12]; parasite line B) 3.3% | Potency (3D7)

O=P(O)(O)C(Cl)(Cl)P(=O)(O)O
inactive: activity, negative = inhibition ([12]; parasite line A) 6.37% | activity, negative = inhibition ([12]; parasite line B) 14% | Potency (3D7) | Potency (7G8)

N#CN
inactive: activity, negative = inhibition ([12]; parasite line A) 10.5% | activity, negative = inhibition ([12]; parasite line B) 6.79% | Potency (3D7) | Potency (7G8)

C=CCN1CC[C@]23c4c5ccc(O)c4O[C@H]2[C@@H](O)C=C[C@H]3[C@H]1C5
inactive: activity, negative = inhibition ([12]; parasite line A) -14.2% | activity, negative = inhibition ([12]; parasite line B) 6.2% | Potency (3D7) | Potency (7G8)

CCCC(C)(COC(N)=O)COC(=O)NC1CC1 (stereo not drawn)
inactive: activity, negative = inhibition ([12]; parasite line A) 8.1% | activity, negative = inhibition ([12]; parasite line B) 1.21% | Potency (3D7)

FC(F)OC(F)(F)C(F)Cl (stereo not drawn)
inactive: activity, negative = inhibition ([12]; parasite line A) 10.8% | activity, negative = inhibition ([12]; parasite line B) 14% | Potency (3D7) | Potency (7G8)

CC(C)Nc1ccc(Nc2ccccc2)cc1
active: Potency ([12]; parasite line A) 3.16 µM | Potency ([12]; parasite line B) 5.01 µM | Potency (3D7) 6.31 µM | Potency (7G8) 8.91 µM

O=C1C2CC=CCC2C(=O)N1SC(Cl)(Cl)Cl (stereo not drawn)
inactive: activity, negative = inhibition ([12]; parasite line A) -6.95% | activity, negative = inhibition ([12]; parasite line B) 5.29% | Potency (3D7)
